# “And” between values parts separate entries of the source, which are not always exact repeats. Identical values can stand only once. About 350 (0.48%) of roughly 73,000 compounds were called active. Roughly 17% stayed inconclusive and do not appear here. Calls come from the whole dose curve; as a rule, active = well fitted activation curve with a large enough effect in the main read-out, with a control signal flat (not every such curve was filed as active); inconclusive = small, poorly fitted or top-dose-only effect, or a change in a side signal; inactive = no such curve, though single readings can be large or run the other way; reference of the percent scale not stated here. The sample as a whole holds a higher share of actives than the screen did.
# Columns and labels:
# [1] = qHTS Assay for Agonists of the Thyroid Stimulating Hormone Receptor; conditions: HEK293-CNG-TSHR cells, membrane potential dye, cAMP; measured here: parental cells max response
# In short: (§1)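 HEK 293 cells stably expressing TSHR and a cAMP-gated CNG channel; parental CNG-only cells as counterscreen. Cells preloaded 60 min with membrane potential dye plus 100 uM RO 20-1724, then compound 30 min; fluorescence read at 590 nm.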
# [2] = biological target: Thyrotropin receptor (Homo sapiens) (UniProt P16473); test: as above; conditions: HEK293-CNG-TSHR cells (CNG channel as cAMP sensor), membrane potential dye, cAMP; series mostly up to 57.1 µM
# Thyrotropin receptor (Homo sapiens), sequence (P16473 whole entry, looked up): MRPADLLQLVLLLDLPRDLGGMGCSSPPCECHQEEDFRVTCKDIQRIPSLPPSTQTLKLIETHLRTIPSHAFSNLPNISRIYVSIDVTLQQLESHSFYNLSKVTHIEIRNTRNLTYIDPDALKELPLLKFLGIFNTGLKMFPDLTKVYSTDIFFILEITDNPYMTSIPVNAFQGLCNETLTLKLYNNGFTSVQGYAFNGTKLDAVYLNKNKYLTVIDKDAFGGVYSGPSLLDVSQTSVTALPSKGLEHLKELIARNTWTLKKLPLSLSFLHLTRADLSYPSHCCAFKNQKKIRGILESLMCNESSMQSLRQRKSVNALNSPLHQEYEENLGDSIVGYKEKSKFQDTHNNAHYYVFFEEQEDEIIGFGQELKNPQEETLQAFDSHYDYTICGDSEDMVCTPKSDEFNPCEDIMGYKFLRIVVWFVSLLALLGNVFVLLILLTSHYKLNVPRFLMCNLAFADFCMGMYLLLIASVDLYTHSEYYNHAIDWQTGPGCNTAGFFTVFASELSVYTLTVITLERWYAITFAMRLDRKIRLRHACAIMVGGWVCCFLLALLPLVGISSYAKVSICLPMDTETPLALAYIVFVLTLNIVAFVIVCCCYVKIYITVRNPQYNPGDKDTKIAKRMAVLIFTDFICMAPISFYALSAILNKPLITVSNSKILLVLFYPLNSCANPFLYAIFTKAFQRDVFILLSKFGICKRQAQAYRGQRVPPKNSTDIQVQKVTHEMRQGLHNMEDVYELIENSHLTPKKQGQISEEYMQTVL
# In short: as §1
# Potency is the fitted concentration of half-maximal effect.
SMILES,activation [1],Potency [2],activation [2]
Cc1cccc2c1N(CC(=O)OC(C)C)C(=O)C2=O,-9.41%,,-2.45% [at 11.4 µM] (inactive)
CN1CCc2nc(-c3ccccc3)c(-c3ccccc3)cc2C1,0.173%,,2% [at 11.4 µM] (inactive)
O=C(CC(Cc1ccccc1)C(=O)O)NCCc1ccc2c(c1)OCO2 (stereo not drawn),9.45%,inactive,
COC(=O)[C@@H]1CC[C@H](C)[C@@H](c2ccc(C)cc2)N1C(=O)c1ccc(/C=N\O[C@@H](C)c2cn([C@H](CO)Cc3ccccc3)nn2)cc1,9.66% and 5.24%,,0.181% [at 11.4 µM] (inactive) and 4.03% [at 11.4 µM] (inactive)
CC(=O)OCC(=O)[C@@]1(O)CC[C@@H]2[C@H]3CCC4=CC(=O)C=C[C@]4(C)[C@]3(F)[C@@H](O)C[C@@]21C,-1.34%,inactive,
CC(Cc1ccccc1)C(=O)N(C)Cc1ccccc1 (stereo not drawn),16.5%,inactive,
Cc1cc(NS(=O)(=O)c2ccccc2)no1,1.38%,inactive,
COC(=O)[C@@H]1CC[C@H](C)[C@@H](c2ccc(C)cc2)N1C(=O)c1ccc(/C=N\OC[C@@H](O)COCc2ccco2)cc1,44.4%,,16.9% [at 11.4 µM] (inactive)
O=C1OC(NC(=O)c2ccccc2)C(N2CCOCC2)=C1Cl (stereo not drawn),4.11%,inactive,
C=CCOC(=O)COCCC(C)C,1.07%,inactive,
Cc1ccc2nc(CC(=O)c3ccc4ccccc4c3)c(=O)[nH]c2c1,22.3%,,4.8% [at 11.4 µM] (inactive)
O=C(Cn1cc2c(n1)CCCCC2)NCCN1CCOCC1,1.85%,inactive,
C[C@H]1CC[C@H](C(=O)O)N[C@@H]1c1ccc(C#Cc2ccccc2)cc1,0.689%,,0.128% [at 11.4 µM] (inactive)
CCCNC(=O)OC[C@@H]1O[C@H](c2ccccc2)C=C[C@@H]1Oc1ccc(OC)cc1,1.38%,,1.94% [at 11.4 µM] (inactive)
COCc1cc(C)nc(Nc2cc(C)ccc2C)c1C#N,18.4%,inactive,
O=C(O)c1nccnc1C(=O)Nc1ccc(Br)cn1,3.73%,inactive,
COc1ccc(O)c(C=Nc2cc(C)on2)c1,-5.94%,inactive,
COC(=O)C1(Cc2ccccc2)C=C2C(=C(C)C(=O)C2C)CN1 (stereo not drawn),7.11%,inactive,
Cc1nnc(NC(=O)CCC(=O)N2CCC(C)CC2)s1,5.36%,inactive,
O=C(Cn1nnc(-c2ccccc2)n1)NCc1ccc2c(c1)OCO2,12.1%,inactive,
C=CCOC(=O)C(C(C)=O)C(NC(=O)OC)c1ccccc1 (stereo not drawn),4.24%,,-0.17% [at 11.4 µM] (inactive)
O=C(COc1cccc(-n2cnnn2)c1)NCCC1=CCCCC1,-0.416%,inactive,
CCNCCCNCCCNCCCNCC,-2.31%,inactive,
CN1CCN(Cc2nc3c(c(=O)n(C)c(=O)n3C)n2Cc2cccc3ccccc23)CC1,2.12%,inactive,
O=C(O)COc1nsnc1N1CCOCC1,-10.1%,inactive,
CCn1cc(NC(=O)Nc2ccc(OC)c(OC)c2)c(C(N)=O)n1,0.163%,inactive,
CN(C)CCCCNC(=O)c1ccc(Cc2nc3ccccc3[nH]2)cc1,3.13%,inactive,

SMILES,activation [1],Potency [2],activation [2]
O=C(Cl)c1ccc([N+](=O)[O-])cc1,-6.7%,inactive,
CC(C)N(CCNC(=O)c1ccc(-n2c(=O)c(=O)[nH]c3ccccc32)cc1)C(C)C,-3.64%,inactive,
COc1ccc(OC)c(NC(=O)CSc2nc(N)c(-c3ccccc3)c(=O)[nH]2)c1,9.04%,25.1 µM (active),
O=C(C1CCN(CC2CCCCC2)CC1)N1CCCC1,16.6%,inactive,
C[C@@H]1O[C@@H](O[C@@H]2[C@@H](O)[C@H](OCCc3ccc(O)c(O)c3)O[C@H](CO[C@@H]3O[C@H](CO)[C@@H](O)[C@H](O)[C@H]3O)[C@H]2OC(=O)/C=C/c2ccc(O)c(O)c2)[C@H](O)[C@H](O)[C@H]1O,23.7%,inactive,
O=C(Cl)c1ccccc1[N+](=O)[O-],27%,inactive,
COc1ccc(OC)c(Nc2nc(-c3ccc(O)c(O)c3)cs2)c1,-4.42%,inactive,
Cc1ccc(CCn2c3c(c4ccccc42)CN(C)CC3)cn1,19.4%,inactive,
COc1ccc(/C=C/NC(=O)c2ccc(OC)cc2)cc1,-3.02%,,-7.55% [at 11.4 µM] (inactive)
O=C(CSc1nc2c(cnn2-c2ccc(F)cc2)c(=O)[nH]1)N1CCCCCC1,1.57%,inactive,
N[C@H](C(=O)O)c1ccc(C(=O)O)c(O)c1,-2.63%,inactive,
COc1ccc(OC)c(NC(=O)CC(Cc2ccccc2OC)C(=O)O)c1 (stereo not drawn),9.66%,inactive,
O=C(Nc1ncccn1)c1cccs1,2.1%,inactive,
Cc1ccc(C(=O)Nc2nnc(-c3ccncc3)s2)o1,-13.3%,inactive,
c1ccc(Nc2n[nH]nc2-c2ccccc2)cc1,-0.853%,inactive,
CCCC[C@@H]1C[C@H]1C(NC(=O)c1ccc(-c2ccccc2)cc1)c1ccc(-c2ccccc2)cc1 (stereo partly drawn),1.42%,inactive,
CSc1ccc(Cl)c(C(=O)OCC(=O)N2CC(C)OC(C)C2)c1 (stereo not drawn),6.62%,inactive,
CNC(=O)C1(C)C=CC2(CCCCC2)N1C(C)=O (stereo not drawn),9.38%,inactive,
CC1CCCCN1CCCNC(=O)c1ccc(-n2c(=O)c(=O)[nH]c3ccccc32)cc1 (stereo not drawn),-4.46%,inactive,
CC(C)CCn1c(CN(C)Cc2ccccc2)nc2c1c(=O)n(C)c(=O)n2C,3.87%,inactive,
Cc1cccc(NC(=O)CSC(N)=O)c1C,-24.7%,inactive,
Cc1ccc(S(=O)(=O)N2CCCC2C(=O)NCc2ccco2)cc1 (stereo not drawn),-0.0422%,12.6 µM (active),
C=C(C)COc1ccc(-c2n[nH]c(C)c2-c2ccccc2OC)c(O)c1,8.35%,31.6 µM (active),
COc1ccc(C[C@H](N)C(=O)N[C@@H]2[C@H](O)[C@H](n3cnc4c(N(C)C)ncnc43)O[C@@H]2CO)cc1,-1.32%,inactive,
COc1ccc(C2SCCN2S(=O)(=O)c2ccccc2)cc1OC (stereo not drawn),15.1%,31.6 µM (active),
OC(COc1cccc(OCC(O)CN2CCCC2)c1)CN1CCCC1 (stereo not drawn),-1.83%,,-1.13% [at 11.4 µM] (inactive)
CC(c1ccccc1)n1c(NCCCn2ccnc2)nc2c1c(=O)[nH]c(=O)n2C (stereo not drawn),2.43%,inactive,
